The text below walks through data of PubChem BioAssay (EPA / NIEHS).

Common to all, as to details: primary human HUVEC with PBMC; actives raise or lower the signal
Read-out in test [1]: Monocyte Chemoattractant Protein-1 (MCP1), CCL2 (gene 6347)
The test can be described thus: BSK_LPS_MCP1: BioMAP Diversity Plus: LPS Assay for Monocyte Chemoattractant Protein-1 (MCP1) Biomarker Activity (AID 2283081). The method in brief: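 Secreted MCP-1 read by ELISA at 24 h post-dosing in an LPS-activated co-culture of endothelial cells with peripheral blood mononuclear cells. Fits run in both directions, DMSO as baseline; parallel SRB staining tracks overt cytotoxicity.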

Test [2] in a line: BSK_LPS_PGE2: BioMAP Diversity Plus: LPS Assay for Prostaglandin E2 (PGE2) Biomarker Activity (AID 2283082).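 For AC50: secreted prostaglandin E2 measured by ELISA in LPS-stimulated co-culture.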 The method in brief:
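Primary human endothelial cells and blood mononuclear cells, co-cultured with LPS, receive test chemical; PGE2 ELISA follows at 24 h, with SRB-stained parallel cultures flagging cytotoxicity.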

Read-out in test [3]: Macrophage colony-stimulating factor (MCSF), CSF1 (gene 1435)
Briefly: BSK_LPS_MCSF: BioMAP Diversity Plus: LPS Assay for Macrophage colony-stimulating factor (MCSF) Biomarker Activity (AID 2283083). The method in brief:
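Bidirectional fitting against DMSO was applied to M-CSF levels read by ELISA at 24 h post-dose. The system pairs human umbilical vein endothelium with peripheral blood mononuclear cells; parallel SRB staining tracked cytotoxicity.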

Read-out in test [4]: Tissue Factor, F3 (gene 2152)
Briefly: BSK_LPS_TissueFactor: BioMAP Diversity Plus: LPS Assay for Tissue Factor Biomarker Activity (AID 2283084). The method in brief:
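Compound was added to an endothelial cell/PBMC co-culture, and after 24 h tissue factor (CD142) was read by ELISA. Gain or loss of signal was fitted against a DMSO baseline, and parallel SRB staining (560 nm) tracked overt cytotoxicity.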

Read-out in test [5]: Tumor necrosis factor (Homo sapiens) (UniProt P01375)
Briefly: BSK_LPS_TNFa: BioMAP Diversity Plus: LPS Assay for Tumour Necrosis Factor alpha (TNFa) Biomarker Activity (AID 2283085).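 For AC50: TNFa protein level quantified by ELISA in the co-culture.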 A digest of the protocol: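 ELISA-based TNFa endpoint in a human endothelial–PBMC co-culture sampled 24 h post-exposure. Curves were fitted in both directions using DMSO as baseline of activity.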

Read-out in test [6]: Vascular cell adhesion molecule 1 (VCAM1), VCAM1 (gene 7412)
The test can be described thus: BSK_LPS_VCAM1: BioMAP Diversity Plus: LPS Assay for Vascular cell adhesion molecule 1 (VCAM1) Biomarker Activity (AID 2283086). The method in brief:
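Measured by ELISA: VCAM-1 in LPS-activated HUVEC/PBMC co-cultures 24 h after treatment. Values reflect bidirectional fitting with DMSO as baseline.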

Read-out in test [7]: CD38, CD38 (gene 952)
Briefly: BSK_SAg_CD38: BioMAP Diversity Plus: SAg Assay for CD38 Biomarker Activity (AID 2283087). The method in brief:
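Measures CD38 on a human endothelial/PBMC co-culture driven by SEB and TSST-1, 24 h after compound exposure, using ELISA with fluorescence detection; DMSO defines baseline for bidirectional curve fitting.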

Read-out in test [8]: CD40, CD40 (gene 958)
The test can be described thus: BSK_SAg_CD40: BioMAP Diversity Plus: SAg Assay for CD40 Biomarker Activity (AID 2283088). The method in brief:
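CD40 is measured by fluorescence ELISA in an endothelial/PBMC primary human co-culture at 24 h post-dose. Fitting is bidirectional, DMSO baseline. Parallel SRB staining (560 nm) flags cytotoxicity.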

Read-out in test [9]: CD69, CD69 (gene 969)
The test can be described thus: BSK_SAg_CD69: BioMAP Diversity Plus: SAg Assay for CD69 Biomarker Activity (AID 2283089). A digest of the protocol: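 Endothelial/PBMC co-culture; chemical added; 24 h incubation; CD69 ELISA with fluorescence detection; bidirectional fit vs DMSO.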

Read-out in test [10]: Monocyte Chemoattractant Protein-1 (MCP1), CCL2 (gene 6347)
Briefly: BSK_SAg_MCP1: BioMAP Diversity Plus: SAg Assay for Monocyte Chemoattractant Protein-1 (MCP1) Biomarker Activity (AID 2283090). The method in brief: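 Values derive from bidirectional fitting of ELISA-measured MCP1 against DMSO controls. Readings were taken 24 h after dosing human vascular endothelial cells co-cultured with peripheral blood mononuclear cells under superantigen stimulation.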

Activity calls are given as the source filed them. Rule for the calls: active = hit-call score of the fitted dose curve at least 0.9, where 1 is the maximum; inactive = score below 0.9.

Sequence of Tumor necrosis factor (Homo sapiens) (P01375 whole entry, looked up): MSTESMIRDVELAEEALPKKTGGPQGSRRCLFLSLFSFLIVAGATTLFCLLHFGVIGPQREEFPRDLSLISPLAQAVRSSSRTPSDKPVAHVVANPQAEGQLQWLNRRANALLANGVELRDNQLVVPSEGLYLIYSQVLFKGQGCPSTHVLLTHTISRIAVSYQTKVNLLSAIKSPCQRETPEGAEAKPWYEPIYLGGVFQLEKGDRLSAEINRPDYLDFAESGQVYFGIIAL

As for `COCCOCCOC`, the result in [1], in test [2], in [3], in test [4], in test [5] and in test [6] was inactive. In addition, the outcome in test [7], in [8], in [9] and in test [10] was inactive.

In the case of `CC(C)c1ccc(C(=O)N=C(N)N)cc1S(C)(=O)=O`, the result in test [1], in test [2], in [3], in [4], in test [5] and in [6] was inactive. Moreover, the outcome in test [7], in [9] and in [10] was inactive.

`Cc1ccc(C)c(O)c1C`: the outcome in test [1], in test [3], in [4], in test [5], in test [6] and in [7] was inactive. The result in test [8], in test [9] and in test [10] was inactive. In test [2], the half-maximal activity concentration (AC50) was 0.795 µM (active).

With `CCOC(=O)C(C)(C)Oc1ccc(Cl)cc1`, the result in test [1], in [2], in [3], in test [4], in test [5] and in test [6] was inactive. The result in [7], in test [8], in test [9] and in test [10] was inactive.

With `Nc1ccc2c(c1)C(=O)c1ccccc1C2=O`, the result in [1], in [3], in test [4], in test [6], in [7] and in [8] was inactive. Further, the outcome in test [9] and in [10] was inactive. For the same compound, the AC50 was 3.36 µM (active) in test [2] and 5.74 µM (active) in test [5].

Turning to `CCCCOC(=O)CCCCCCCCC(=O)OCCCC`, the result in [1], in test [2], in test [3], in test [4], in [5] and in test [6] was inactive. For the same compound, the result in [7], in test [8], in test [9] and in test [10] was inactive.

With `CCOC(=O)CCC(=O)OCC`, the outcome in [1], in test [2], in test [3], in test [4], in test [5] and in test [6] was inactive. For the same compound, the result in test [7], in test [8], in test [9] and in [10] was inactive.

For the compound `CC1(C)CC(N=C=O)CC(C)(CN=C=O)C1` (configuration not stated), the outcome in test [1], in test [2], in test [3], in test [4], in test [5] and in test [6] was inactive. Also, the outcome in test [7], in test [8], in test [9] and in test [10] was inactive.

With `C[C@]12C=CC(=O)C=C1CC[C@@H]1[C@@H]2C(=O)C[C@@]2(C)[C@H]1CC[C@]2(O)C(=O)CO`, the outcome in [1], in [2], in test [3], in test [4], in test [5] and in test [6] was inactive. Moreover, the outcome in test [7], in test [8], in test [9] and in test [10] was inactive.

For `Cc1ccc(Cl)cc1`, the outcome in test [1], in test [2], in [3], in test [4], in [5] and in test [6] was inactive. Besides, the result in test [7], in [9] and in [10] was inactive.

Take `O=c1c(O)c(-c2ccc(O)c(O)c2)oc2cc(O)cc(O)c12`: the result in test [1], in test [3], in test [4], in [5], in test [6] and in test [9] was inactive. Moreover, the result in test [10] was inactive. Further, the AC50 in test [2] is 32.8 µM (active); in test [7], 29.9 µM (active).

On to `CCCCCCCC=O`, for which the outcome in [1], in test [3], in test [4], in test [5], in test [6] and in test [7] was inactive. The outcome in test [8], in [9] and in test [10] was inactive.

For `NS(=O)(=O)c1cc2c(cc1Cl)NCNS2(=O)=O`, the outcome in test [1], in test [2], in [3], in [4], in [5] and in test [6] was inactive. Moreover, the outcome in [7], in test [9] and in [10] was inactive.

For the compound `NCCO`, the result in test [1], in [2], in test [3], in [4], in test [5] and in test [6] was inactive. The result in test [7], in test [9] and in [10] was inactive.

Regarding `C=CCOC(=O)c1ccccc1C(=O)OCC=C`, the result in [1], in test [3], in test [4], in [5], in test [6] and in test [7] was inactive. Further, the outcome in test [8], in [9] and in [10] was inactive.

For `COc1ccc(C)cc1N`, the outcome in [1], in test [2], in test [3], in test [4], in test [5] and in test [6] was inactive. The result in test [7], in test [9] and in [10] was inactive.

Take `CCCCCCC(=O)OCC`: the outcome in test [1], in test [2], in test [3], in test [4], in [5] and in [6] was inactive. The outcome in test [7], in test [9] and in [10] was inactive.

For the compound `CCCc1cc(=O)[nH]c(=S)[nH]1`, the outcome in test [1], in [2], in test [3], in [4], in test [5] and in [6] was inactive. Further, the result in [7], in test [9] and in test [10] was inactive.

For `Cc1nc(C)nc(N2C[C@@H](C)N(c3ccnc([C@@H](C)O)n3)[C@@H](C)C2)n1`, the result in test [1], in [2], in [3], in test [4], in test [5] and in test [6] was inactive. For the same compound, the result in test [7], in test [9] and in [10] was inactive.

With `CCCCc1ccc2c(n1)[C@@H](c1ccc(OC)cc1C[C@H](C)C(=O)O)[C@H](C(=O)O)[C@H]2c1ccc2c(c1)OCO2`, the outcome in [1], in [3], in test [4], in test [5], in [6] and in test [7] was inactive. Besides, the outcome in test [8], in [9] and in test [10] was inactive.

Consider `Nc1ccc(S(=O)(=O)c2ccc(N)cc2)cc1`, for which the result in test [1], in test [2], in [3], in test [4], in test [5] and in [6] was inactive. Further, the outcome in test [7], in [9] and in test [10] was inactive.
